According to the supplement of paper PMC9023506:
Where a name gives a salt, the structure may show the parent alone.

Test system: Danio rerio larvae (5 dpf)
Assay: optomotor response to blue moving lines, difference vs DMSO (percentage points (treated minus DMSO)); higher = more of the behaviour than the DMSO vehicle control
Conditions: 10 µM; exposure time: 3 h pre-incubation + 3 h imaging
Description: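 5-dpf wild-type zebrafish larvae were imaged in 96-well plates. They were treated with 190 Tocris FDA-approved drugs at 10 µM (1 µl/ml DMSO) for 3 h before and 3 h during imaging at 28.5 °C, 48 larvae per drug. Automated image analysis gave % time moving and optomotor responses. Values are drug group mean minus DMSO vehicle mean (n=844), in percentage points, for 10 behaviours.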

SMILES | optomotor response to blue moving lines
O=C(O)c1cc(/N=N/c2ccc(S(=O)(=O)Nc3ccccn3)cc2)ccc1O [Sulfasalazine] | -4.22
CCCc1nc2c(C)cc(-c3nc4ccccc4n3C)cc2n1Cc1ccc(-c2ccccc2C(=O)O)cc1 [Telmisartan] | 8.47
O=C1CCc2cc(OCCCCc3nnnn3C3CCCCC3)ccc2N1 [Cilostazol] | 6.53
COc1cc2nc(N3CCN(C(=O)c4ccco4)CC3)nc(N)c2cc1OC [Prazosin hydrochloride] | 0.0687
CCOC(=O)C1=C(C)NC(C)=C(C(=O)OC)C1c1cccc(Cl)c1Cl (stereo not given) [Felodipine] | -5.26
Cc1c(-c2ccc(O)cc2)n(Cc2ccc(OCCN3CCCCCC3)cc2)c2ccc(O)cc12 [Bazedoxifene acetate] | 1.43
CC(=O)Oc1cc2c(s1)CCN(C(C(=O)C1CC1)c1ccccc1F)C2 (stereo not given) [Prasugrel] | 3.83
CCN(Cc1ccncc1)C(=O)C(CO)c1ccccc1 (stereo not given) [Tropicamide] | 0.00192
Cc1ccc(N(CC2=NCCN2)c2cccc(O)c2)cc1 [Phentolamine Mesylate] | 16.3
COc1cc2ncnc(Nc3ccc(F)c(Cl)c3)c2cc1OCCCN1CCOCC1 [Iressa] | 5.63
CC(C)c1nc(CN(C)C(=O)N[C@H](C(=O)N[C@@H](Cc2ccccc2)C[C@H](O)[C@H](Cc2ccccc2)NC(=O)OCc2cncs2)C(C)C)cs1 [Ritonavir] | -11.8
COc1cc(Nc2c(C#N)cnc3cc(OCCCN4CCN(C)CC4)c(OC)cc23)c(Cl)cc1Cl [Bosutinib] | -9.89
CC(C)CN(C[C@@H](O)[C@H](Cc1ccccc1)NC(=O)O[C@H]1CO[C@H]2OCC[C@H]21)S(=O)(=O)c1ccc(N)cc1 [Darunavir] | 8.12
CN1CCN(CCCN2c3ccccc3Sc3ccc(Cl)cc32)CC1 [Prochlorperazine dimaleate] | 12.2
O=C(NCC1CCCCN1)c1cc(OCC(F)(F)F)ccc1OCC(F)(F)F (stereo not given) [Flecainide acetate] | 9.21
COc1ccc([C@@H]2Sc3ccccc3N(CCN(C)C)C(=O)[C@@H]2OC(C)=O)cc1 [Diltiazem hydrochloride] | -5.83
CNCc1ccc(-c2[nH]c3cc(F)cc4c3c2CCNC4=O)cc1 [Rucaparib camsylate] | 10.7
C#C[C@]1(O)CC[C@H]2[C@@H]3CCC4=CC(=O)CC[C@@H]4[C@H]3CC[C@@]21CC [Levonorgestrel] | 19.5
CC[C@H](C)C(=O)O[C@H]1C[C@@H](C)C=C2C=C[C@H](C)[C@H](CC[C@@H]3C[C@@H](O)CC(=O)O3)[C@H]21 [Lovastatin] | 8.37
CCC(=O)O[C@]1(C(=O)SCF)[C@H](C)C[C@H]2[C@@H]3C[C@H](F)C4=CC(=O)C=C[C@]4(C)[C@@]3(F)[C@@H](O)C[C@@]21C [Fluticasone propionate] | -10.1

SMILES | optomotor response to blue moving lines
CN1CCC[C@@H]1Cc1c[nH]c2ccc(CCS(=O)(=O)c3ccccc3)cc12 [Eletriptan hydrobromide] | 5.86
C=CC(=O)N1CCC[C@@H](n2nc(-c3ccc(Oc4ccccc4)cc3)c3c(N)ncnc32)C1 [Ibrutinib] | 6.42
C[C@]12CCC(=O)C=C1CC[C@@H]1[C@@H]2[C@@H](O)C[C@@]2(C)[C@H]1CC[C@]2(O)C(=O)CO [Hydrocortisone] | 8.43
OC(c1cc(C(F)(F)F)nc2c(C(F)(F)F)cccc12)C1CCCCN1 (stereo not given) [Mefloquine hydrochloride] | 10.8
N#Cc1ccc2[nH]cc(CCCCN3CCN(c4ccc5oc(C(N)=O)cc5c4)CC3)c2c1 [Vilazodone hydrochloride] | -5.66
CN1CCC[C@@H]1CCO[C@](C)(c1ccccc1)c1ccc(Cl)cc1 [Clemastine fumarate] | 22.4
CN1CCN2c3ncccc3Cc3ccccc3C2C1 (stereo not given) [Mirtazapine] | -2.95
COc1cc([C@@H]2c3cc4c(cc3[C@@H](O[C@@H]3O[C@@H]5CO[C@@H](C)O[C@H]5[C@H](O)[C@H]3O)[C@H]3COC(=O)[C@H]23)OCO4)cc(OC)c1O [Etoposide] | 6.33
O=C(c1ccc(OCCN2CCCCC2)cc1)c1c(-c2ccc(O)cc2)sc2cc(O)ccc12 [Raloxifene hydrochloride] | -2.86
CC(C)C(=O)OCC(=O)[C@@]12O[C@H](C3CCCCC3)O[C@@H]1C[C@H]1[C@@H]3CCC4=CC(=O)C=C[C@]4(C)[C@H]3[C@@H](O)C[C@@]12C [Ciclesonide] | -2.62
CC(C)COCC(CN(Cc1ccccc1)c1ccccc1)N1CCCC1 (stereo not given) [Bepridil hydrochloride] | 7.44
Cc1cc2c(s1)Nc1ccccc1N=C2N1CCN(C)CC1 [Olanzapine] | 16
COCCc1ccc(OCC(O)CNC(C)C)cc1 (stereo not given) [Metoprolol tartrate] | 10.9
CC(=O)O[C@]1(C(C)=O)CC[C@H]2[C@@H]3C=C(C)C4=CC(=O)CC[C@]4(C)[C@H]3CC[C@@]21C [Megestrol Acetate] | -7.55
CCOc1nc2cccc(C(=O)O)c2n1Cc1ccc(-c2ccccc2-c2noc(=O)[nH]2)cc1 [Azilsartan] | 7.48
CCN(CC)CCNC(=O)c1c(C)[nH]c(/C=C2\C(=O)Nc3ccc(F)cc32)c1C [Sunitinib malate] | -5.69
Nc1ncn([C@@H]2O[C@H](CO)[C@@H](O)[C@H]2O)c(=O)n1 [5-Azacytidine] | 8.76
O=C(O[C@@H]1C[C@@H]2C[C@H]3C[C@H](C1)N2CC3=O)c1c[nH]c2ccccc12 [Dolasetron mesylate] | 0.622
CCCCc1nc(Cl)c(CO)n1Cc1ccc(-c2ccccc2-c2nnn[nH]2)cc1 [Losartan potassium] | -6.92
Cn1cnc([N+](=O)[O-])c1Sc1ncnc2[nH]cnc12 [Azathioprine] | 9.74
